Potency and affinity values are given separately.

In this test the test system is Klebsiella pneumoniae. The following applies: Concentration 20 uM; ASSAY_TEST Inhibition of Bacterial Growth; detection method Absorption (OD600); MEDIA CAMHB; plate type 384well; NBS; CORNING #3640; time 18 hr.
The term Inhibition denotes the drop in the measured response relative to a control, in per cent. As to `Cc1cc(O)nc(-n2nc(C)cc2C)n1`, the Inhibition amounted to 12%.

For `CC(=O)O.CC(=O)O.Nc1ncnc2c1ncn2[C@@H]1O[C@H](COS(=O)(=O)NC(=O)c2ccccc2O)[C@@H](O)[C@H]1O`, the Inhibition is recorded as 14.67%.

Consider `O=C(C1CCN(c2nnnn2-c2ccccc2)CC1)N1CCc2ccccc2C1`, for which the Inhibition worked out at 12.73%.

In the case of `CC(C)(C)c1cc(C(=O)N2CCN(c3nccnc3C#N)CC2)n(Cc2ccccc2)n1`, the Inhibition is recorded as 14.9%.

For `CS(=O)(=O)c1cccc(-c2cnc3[nH]cc(-c4ccc(CCC(=O)O)cc4)c3c2)c1`, the Inhibition was determined as 6.09%.

For the compound `O=C(CCC1CCCCC1)Nc1cccc(-c2nnc(-c3ccco3)o2)c1`, the Inhibition was 9.71%.

`CC(C)n1ncc2c(C(=O)NCC(c3cccs3)N3CCOCC3)cc(-c3ccccc3)nc21` (stereo not given): the Inhibition is recorded as 8.44%.

Turning to `CCOc1ccc2cc(-c3nn(C(C)(C)C)c(N)c3C(N)=O)cnc2c1.Cl`, the Inhibition worked out at 13.27%.

`CNc1snc(C)c1C(=O)NCCOc1ccc(OC)cc1`: the Inhibition is given as 10.83%.

As to `COc1cc(CN2CCC3(C=Cc4ccccc43)CC2)cc2c1OCO2`, the Inhibition is given as -1.15%.

Regarding `COc1cccn2c(C(=O)N3CCCCC3)c(C(F)(F)F)nc12`, the Inhibition is reported as 7.08%.

Consider `Cc1cc(OCC(=O)Nc2ccc(C(C)C)cc2)n(C)c(=O)c1C#N`, for which the Inhibition is recorded as -7.95%.

Consider `Nc1ncnc2[nH]nc(Cc3cccc4ccccc34)c12`, for which the Inhibition was found to be 12.26%.

For `O=C1N(Cc2cc3ccccc3s2)CC2CN(Cc3ccccc3)CCN12` (stereo not given), the Inhibition worked out at 2.73%.

Regarding `NC(=O)c1cc(Br)ccc1OCCOc1ccccc1`, the Inhibition is listed as 10.17%.

Take `Cc1cc2ccccc2n1CC(=O)N1CC(C(=O)N2CCCCC2)Oc2ccccc21` (stereo not given): the Inhibition is recorded as 14.31%.

Turning to `CC(C)c1ncc(-c2ccncc2)c([C@H]2CC[C@H](CNC(=O)c3cccnc3)CC2)n1`, the Inhibition came to 18.24%.

As for `Cl.NCC(c1cccs1)S(=O)(=O)c1ccccc1` (stereo not given), the Inhibition was -0.58%.

Consider `CC1=Nc2ccc(Cl)cc2C(c2ccccc2)N1CCNC(=O)CN(C)C` (stereo not given), for which the Inhibition is 16.36%.

Turning to `CCOc1ccc(OCC(=O)Nc2cc(C)cc(C)c2)cc1`, the Inhibition stood at 6.85%.

On to `Cc1nn2c(O)c3c(nc2c1-c1ccc(F)cc1)CCCC3`, for which the Inhibition is 11.6%.

Consider `Cc1ccc2[nH]c3c(NCCN(C)C)ncnc3c2c1`, for which the Inhibition turned out to be 16.4%.

For the compound `Cc1cc(Cl)c(S(=O)(=O)N2CCCC2)cc1OCC(=O)NC1CCCCC1`, the Inhibition is 2.55%.

`CCN(CC)CCCN1CCN(C(=O)c2cccc(-c3noc(C(F)(F)F)n3)c2)CC1`: the Inhibition is on record as 3.68%.

For the compound `Cc1cc(C)c2cc(C(=O)NC3CCCCCCC3)[nH]c2c1`, the Inhibition was 18.42%.

Consider `Cc1cccc(NC(=O)c2cc(S(=O)(=O)N(C)c3ccc(F)cc3)ccc2Cl)n1`, for which the Inhibition was determined as 14.02%.

`COc1ccc(C2=NCCN2)cc1-c1cn(-c2cccc(C3=NCCN3)c2)nn1.O=C(O)C(F)(F)F.O=C(O)C(F)(F)F`: the Inhibition is on record as 17.32%.

Consider `C[C@]1(O)C[C@@H](c2nc(-c3ccc4ccc(-c5ccccc5)nc4c3)c3c(N)nccn32)C1` [LINSITINIB], for which the Inhibition stood at 12.51%.

As for `CC(C)(C)C(=O)N(CCCCCCN1C[C@H](O)[C@@H](O)[C@H](O)[C@H]1CO)C1CCCCCC1`, the Inhibition turned out to be 7.47%.

In the case of `O=C(NCCN1CCCC1)c1cc(NCCN2CCOCC2)nc2ccc(Cl)cc12`, the Inhibition is recorded as 16.49%.

In the case of `Cc1ccc(NC(=O)CC2COc3ccccc3O2)cc1Cl` (stereo not given), the Inhibition is given as 11.14%.

Regarding `CCC(=O)Nc1ccccc1C(=O)Nc1ccccn1`, the Inhibition is reported as 11.13%.

In the case of `O=C(NCc1ccoc1)N1CCN(Cc2ccc3c(c2)OCO3)CC1`, the Inhibition came to 7.21%.

As to `O=C(c1ccc(NCCO)cc1)C1C[C@H]1c1ccc(Cl)cc1` (stereo not given in full), the Inhibition turned out to be 5.98%.

In the case of `CC(C)(C)OC(=O)N1CCC(Cn2nc(-c3cnc4ccccc4c3)c3c(N)ncnc32)CC1`, the Inhibition is listed as 15.77%.

Source of the values: ChEMBL document CHEMBL4513149, “CO-ADD screening of MMV (CH) - MMV compounds” (2021).
